# From PubChem
# Only some compounds are listed: those with a hit (about 3.5% of all), similar ones and a draw of the others.
# UGM FP inh: blocks M. tuberculosis UGM enzyme; inhibition, % at 10 µM; 0.06% of 320,000 active; purified UGM, fluorescence polarization probe displacement; P9WIQ1; AID 504406; in the data active = inhibition above about 10%, passing the limit was not always enough
# FBA Mtb inh: inhibits M. tuberculosis FBA enzyme; P9WQA3; purified M. tuberculosis FBA, fluorescence read-out; inhibition, % at 1 µM; 2.3% of 360,000 active;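 also: 0% = vehicle and 100% = reference inhibitor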
# Target sequence (P9WQA3 whole entry, looked up): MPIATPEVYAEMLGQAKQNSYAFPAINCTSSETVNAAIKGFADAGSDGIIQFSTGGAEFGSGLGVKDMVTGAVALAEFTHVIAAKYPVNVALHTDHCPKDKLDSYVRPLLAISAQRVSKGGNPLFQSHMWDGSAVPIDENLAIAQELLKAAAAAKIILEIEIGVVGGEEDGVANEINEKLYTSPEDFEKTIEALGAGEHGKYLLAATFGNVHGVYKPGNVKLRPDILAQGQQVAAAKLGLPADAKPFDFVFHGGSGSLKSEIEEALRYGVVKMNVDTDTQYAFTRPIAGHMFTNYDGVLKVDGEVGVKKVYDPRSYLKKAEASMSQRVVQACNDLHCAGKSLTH
# Mtb hypoxia rep: reduces hypoxia-regulated biosensor signal in M. tuberculosis | AID 1159583 | M. tuberculosis hypoxia-regulated fluorescent reporter, fluorescence | fluorescence inhibition, % (concentration not given with the values) | 0.1% of 300,000 active; in the data active = fluorescence inhibition mostly above about 23%, no sharp cut-off; inactive = mostly below about 17%
# FadD28 FP inh: inhibitors of Mycobacterium tuberculosis FadD28 bisubstrate binding; FadD28 bisubstrate probe binding, fluorescence polarization; 0.22% of 360,000 active; AID 588549; inhibition, % at 12.5 µM; in the data active = inhibition above about 8.5%, passing the limit was not always enough
# GDH-TPI counter-1: counter-screen for M. tuberculosis FBA inhibitors: GDH-TPI coupled enzymes | GDH-TPI coupled enzyme counterscreen, NADH absorbance | 1.2% of 360,000 active | AID 588335 | inhibition, % at 4.8 µM; in the data active = inhibition above about 30%;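 also: 0% = DMSO wells and 100% = wells lacking the enzyme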
# Rv3671c inh: Rv3671c (M. tuberculosis) protease inhibition; P9WHR9; inhibition, % at 5.96 µM; 0.048% of 320,000 active; AID 2606; in the data active = inhibition above about 38%;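 also: extracellular domain of Rv3671c used as enzyme; 0% = enzyme with DMSO and 100% = no enzyme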
# Mtb FBA inh conf: confirmation of M. tuberculosis fructose-bisphosphate aldolase inhibitors. shares compounds with FBA Mtb inh. purified M. tuberculosis FBA, fluorescence read-out. inhibition, % at 1 µM. 78% of 5,600 active;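 also: 0% = vehicle wells and 100% = reference inhibitor wells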
# GDH-TPI counter-2: inhibits GDH-TPI coupling enzymes, flagging Mtb FBA hits; 81% of 5,600 active; GDH-TPI coupled enzyme counterscreen, fluorescence; inhibition, % at 1 µM; shares compounds with FBA Mtb inh; in the data active = inhibition above about 10%
# GDH-TPI dose: GDH-TPI dose response counter-screen for Mtb FBA. shares compounds with FBA Mtb inh. GDH-TPI coupled enzyme assay, fluorescence, artifact counterscreen. IC50, µM. 79% of 170 active. AID 652145; call rule not given here
# * hit, by the source's call; . = no result given; + = active, no number. Rule as the data show it, unless noted: active = inhibition above about 27%; inactive = the rest.
SMILES,UGM FP inh,FBA Mtb inh,Mtb hypoxia rep,FadD28 FP inh,GDH-TPI counter-1,Rv3671c inh,Mtb FBA inh conf,GDH-TPI counter-2,others
CCN(CC)CCNS(=O)(=O)c1ccc(Cl)cc1,6.0,1.1,7.3,-1.2,7.7,-13.0,.,.,
OC[C@@H]1[C@@H](c2ccc(F)cc2)C(c2ccccc2)=NN1c1ccccc1,.,29.4*,.,1.3,7.3,.,47.9*,44.8*,
COc1cccc(C=NNC(=O)CNC(=O)/C=C\c2ccccc2)c1O,.,.,8.2,.,.,.,.,.,
COc1ccccc1-c1oc2ccccc2c1C#CC(C)(C)O,0.8,54.6*,-3.9,-8.5,13.6,-1.8,+,+,
CCOC(=O)C1C2COc3ccc(C)cc3C2N2C(=O)C(CO)NC(=O)[C@@]12C (some centres undefined),.,.,12.8,.,.,.,.,.,
CC(Oc1ccc2c(-c3ccccc3)cc(=O)oc2c1)C(=O)NCC1CCC(C(=O)O)CC1 (centres undefined),4.4,-0.6,.,-3.5,20.6,2.1,.,.,
CC(=O)N1c2ccc(F)c(F)c2CC1C (centres undefined),.,.,6.4,.,.,.,.,.,
O=C(CCCCCn1c(=S)[nH]c2ccc(N3CCOCC3)cc2c1=O)NCc1ccc2c(c1)OCO2,1.6,43.9*,5.2,-3.9,-1.3,4.7,+,+,
CSc1ccc(/C=C/C(=O)OCC(=O)N2CCCCCC2)cc1,5.3,81.1*,6.1,-1.3,43.0*,0.8,+,+,
O=C(CN(c1ccc(F)cc1)S(=O)(=O)c1ccccc1)Nc1ccccc1C(=O)O,-0.7,5.3,-5.3,-3.6,0.6,-6.6,.,.,
Cn1c(C=Nn2cnnc2)nc2ccccc21,.,.,-1.3,.,.,.,.,.,
CCOC(=O)C(=NNc1ccc(C(C)=O)cc1)c1csc(Nc2ccccc2)n1,.,.,11.3,.,.,.,.,.,
COc1ccc(-c2sc3cc4c(cc3c2C#Cc2ccc(N)cc2)OCO4)cc1,-2.4,66.4*,5.6,-3.4,26.0,6.7,69.5*,65.9*,
COCCCn1c(CCC(=O)O)ccc1-c1cccs1,-1.0,33.9*,.,-0.1,3.4,4.8,34.0*,26.1*,
CC(C)(O)C1Cc2cc(/C=C/C(=O)O)c(O)cc2O1 (centres undefined),.,7.7,5.3,1.4,15.1,.,.,.,
Cc1cc(O)c2c(C)c(CC(=O)N3C[C@H]4C[C@@H](C3)c3cccc(=O)n3C4)c(=O)oc2c1,1.2,1.6,.,-3.4,9.8,-4.0,.,.,
CCOC(=O)c1sc(C)c2c1NC1(CCCCC1)NC2=O,3.3,32.3*,0.9,-1.0,2.9,9.1,110.3*,103.8*,
Cc1csc2nc(=O)c3ccccc3n12,.,49.3*,.,-0.6,5.3,.,+,174.6*,
CCn1c(/C=N/n2cnnc2)nc2ccccc21,3.0,28.2*,.,-0.7,47.2*,7.3,115.7*,82.5*,
O=C(Nc1ccccc1F)C1CCCN(S(=O)(=O)c2ccc(-n3cnnn3)cc2)C1 (centres undefined),3.0,85.3*,-5.6,0.1,-3.0,0.4,118.7*,86.8*,
COc1ccc2cc(S(=O)(=O)N3CCCC(C)C3)ccc2c1 (centres undefined),-2.2,-0.4,.,-2.6,10.5,-1.0,.,.,
CCCc1cc(=O)oc2c(C)c(OCC(=O)NCCN3CCOCC3)ccc12,0.2,15.7,8.8,0.2,15.4,-5.6,.,.,
Cc1ccc(/C=N/N=C/c2ccc(C)s2)s1,1.2,0.9,.,0.0,18.4,-1.6,.,.,
CC=CC(=O)N1CC2(CC(c3cccc(NC(=O)COc4ccc(Cl)cc4)c3)=NO2)CC1C(N)=O (centres undefined),.,.,20.6,.,.,.,.,.,
Cc1ccc(OCC(=O)Oc2ccc(C(C)C)cc2)cc1,-2.0,29.5*,6.3,-2.5,-13.1,-1.6,183.1*,130.4*,
SMILES,UGM FP inh,FBA Mtb inh,Mtb hypoxia rep,FadD28 FP inh,GDH-TPI counter-1,Rv3671c inh,Mtb FBA inh conf,GDH-TPI counter-2,others
COc1ccccc1C1=NN(C2=NN=C(N)Cc3ncnn32)C(O)(C(F)(F)F)C1 (centres undefined),0.2,35.0*,3.8,-1.3,3.9,3.4,9.2,1.0,
N#Cc1cc(-c2ccccc2)c[nH]c1=O,-1.6,58.2*,2.3,0.4,12.2,-7.0,93.6*,88.9*,
CCOc1ccc(-c2c(C(=O)NN=Cc3ccc(O)cc3)nnn2-c2nonc2N)cc1,.,.,10.0,.,.,.,.,.,
CCO/C(C)=N/n1c2nc3ccccc3nc2c2c(=O)n(CC(C)C)c(C)nc21,-0.4,33.2*,.,-2.8,21.8,-3.7,5.5,-0.5,
CCOC1OC(C(=O)N2CCOCC2)=CC(c2coc3ccccc3c2=O)C1CCCO (centres undefined),.,.,-0.4,.,.,.,.,.,
S=C(c1ccc(OCc2ccccc2)cc1)N1CCCC1,2.5,30.4*,2.2,-2.5,10.4,-3.7,12.1,0.3,GDH-TPI dose=>10
CCS(=O)(=O)C1=NN2C(=N)/C(=C\c3ccc(OC(=O)c4ccco4)c(OC)c3)C(=O)N=C2S1,-6.8,-3.4,.,-2.4,28.8,1.9,.,.,
Cc1cccc(C)c1OCC(O)CN(Cc1ccccc1O)C1CCCCC1 (centres undefined),2.1,32.2*,9.7,-5.3,-1.3,7.1,44.4*,30.9*,
Cc1[nH]nc2c1C(c1ccc(F)cc1)C1=C(CC(C)(C)CC1=O)N2 (centres undefined),-0.1,33.9*,2.1,-1.8,6.2,4.2,56.3*,42.9*,
O=C(Nc1nccs1)C1CC=CC2CCN(Cc3ccccc3)C(=O)C21 (centres undefined),.,.,9.6,.,.,.,.,.,
Nn1c(SCc2ccc(F)cc2)nnc1-c1ccccn1,4.1,-0.8,-6.5,-1.9,-3.1,2.8,.,.,
COc1ccc(S(=O)(=O)Nc2c(NC3CCCCC3)c3ccccc3oc2=O)cc1Cl,4.2,29.5*,-5.8,-10.6,-6.6,-4.1,+,+,
COc1cccc(C=NN2CCN(Cc3ccccc3)CC2)c1O,.,.,6.8,.,.,.,.,.,
O=C(COC(=O)c1ccccc1NCCO)NCc1cccs1,0.8,65.8*,6.9,0.2,2.9,-3.9,20.3,23.7*,
COc1ccc(C2CC(=O)C=C(c3ccc(Oc4ccccc4)cc3)C2)cc1OC (centres undefined),.,.,15.2,.,.,.,.,.,
CCOC(=O)CN(c1ccccn1)S(=O)(=O)c1ccc(OC)cc1,5.7,46.3*,4.8,-0.3,13.4,-2.7,137.6*,100.4*,
COc1ccc2oc(=O)c(C(=O)NCc3ccco3)cc2c1,-1.5,65.5*,0.5,0.3,20.0,3.8,-2.4,-5.0,
COc1cc(N2N=C(c3ccccc3)CC2c2ccccc2)c(C=O)cc1C=O (centres undefined),0.3,-0.7,8.1,-1.8,19.6,1.5,.,.,
CCOc1ccc2[nH]c3c(NCCc4ccc(OC)c(OC)c4)ncnc3c2c1,1.1,31.8*,3.6,-0.7,16.0,8.2,181.1*,146.7*,
COc1ccc(-c2cc3nc(-c4ccccc4)cc(N4CCN(C(C)=O)CC4)n3n2)cc1,.,69.7*,.,-4.5,20.6,.,2.3,1.4,
